DRD3 agonist: activates the human D3 dopamine receptor; AID 652048; max activation, %; actives 0.58% (n = 410,000); P35462; D3R DiscoveRx beta-arrestin cells, luminescence, 90 min; in the data active means max activation above about 30%; further: 0% is about no effect
Target sequence (P35462 whole entry, looked up): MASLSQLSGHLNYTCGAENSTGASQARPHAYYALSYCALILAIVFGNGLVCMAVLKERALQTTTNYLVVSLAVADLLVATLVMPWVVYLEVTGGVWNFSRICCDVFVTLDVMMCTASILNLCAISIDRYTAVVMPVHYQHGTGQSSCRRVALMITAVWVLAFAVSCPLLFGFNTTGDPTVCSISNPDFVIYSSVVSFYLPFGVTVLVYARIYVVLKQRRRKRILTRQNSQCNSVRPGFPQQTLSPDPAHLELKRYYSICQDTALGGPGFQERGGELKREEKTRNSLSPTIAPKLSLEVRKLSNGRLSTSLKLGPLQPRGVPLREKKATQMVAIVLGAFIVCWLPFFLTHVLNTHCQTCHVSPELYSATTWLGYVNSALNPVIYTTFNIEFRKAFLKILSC
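Agonist-mode cell screen: cells plated at 1500/well and incubated overnight at 37 °C, then exposed to library compounds for 90 min at 37 °C. Detection reagent was added for 30–60 min at room temperature, and luminescence was read.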
D1 agonist: agonists of human D1 dopamine receptor | P21728 | HEK293 T-REx D1 cells, calcium flux, agonist mode | activation, % at 2 µM | actives 1% (n = 360,000) | AID 504660; in the data active means activation above about 30%; further: 0% is about no effect
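Tetracycline-induced HEK293 TREx D1 cells, force-coupled to calcium signalling, were dye-loaded with a no-wash calcium kit. Compound was pin-added after a 10 s baseline. Fluorescence was read kinetically at 1 cycle/s for 180 s, with calcium rises flagged as agonism.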
DRD3 antagonist: antagonists of human D3 dopamine receptor. actives 2.5% (n = 360,000). P35462. D3R cells, DiscoveRx beta-arrestin luminescence, antagonist mode; active compounds read low. max response, negative = inhibition, %; in the data active means max response below about -50%; inconclusive means no clear call, values can overlap the other calls; further: on the % scale 0 is the no-effect control and ±100 the full control effect
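Cells expressing the human receptor were seeded at 1500 cells/well, incubated overnight at 37 degrees C in 5% CO2, then exposed to library compounds with dopamine controls for 90 minutes at 37 degrees C before luminescent detection.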
D1 PAM: human D1 dopamine receptor positive modulation | P21728 | HEK293 TREx D1 cells, calcium flux, dopamine EC20 potentiation | potentiation, % at 10 µM | actives 0.036% (n = 360,000) | AID 504651; in the data active means potentiation above about 30%; further: 0% is about no effect
D1 antag: antagonists of human D1 dopamine receptor; HEK293 TREx D1 cells, calcium flux, dopamine EC80; active compounds read low; activity change, negative = inhibition, % at 10 µM; actives 3.2% (n = 360,000); in the data active means activity change below about -30%; further: on the % scale 0 is the no-effect control and ±100 the full control effect
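Antagonism measured as reduced calcium response to an EC80 dopamine addition following 180 s compound pre-read; cells were inducible HEK293 Trex D1 plated overnight at 30 C, read kinetically at 1 cycle/sec.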
ERG-DNA inh: blocks human ERG Ets domain binding to DNA; fluorescence polarization, His-ERG Ets domain / labelled DNA; Potency, µM (series often up to 76.9 µM), for the others: top-dose FP activity, negative = inhibition, most hits filed as inhibitors; actives 0.028% (n = 370,000); active means well fitted inhibition curve with a large enough effect in the polarisation, with a control signal flat; inconclusive means small, poorly fitted or top-dose-only effect, or effect the other way, or a change in a side signal; inactive means no such curve, though single readings can be large or run the other way; the % refers to the polarisation;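 further: polarization taken with two DNA probes labelled with fluorescein and Texas red; potency means the concentration at half of the fitted maximal effect; % of control where 0% means no effect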
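His-tagged ERG Ets domain (1 uM in the protein solution; 300mM KCl, 50mM Tris-HCl, 1mM EDTA, 1mM DTT, pH 7.5) received compound, then a probe mix of 5 nM fluorescein-DNA and 100nM Texas-615-DNA. Fluorescence polarization was read for both dyes.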
* marks the source's active call; other numbers are inactive results. Only some compounds are listed: those with a hit (about 6.1% of all), similar ones and a draw of the others.

`CCOC(=O)[C@@H]1[C@H]2COc3ccccc3[C@H]2N2C(=O)N(c3ccc(C)cc3)C(=O)[C@]12C` gave DRD3 agonist -7.3, D1 agonist 2.7, DRD3 antagonist 13.1, D1 PAM -1.9, D1 antag -23.4 and ERG-DNA inh -5.7%.
COc1cc(CN2CCN(c3cccc(Cl)c3)CC2)cc(OC)c1OC was read as DRD3 agonist -18.4, D1 agonist 1.0, DRD3 antagonist -71.4*, D1 PAM -6.0, D1 antag 2.2 and ERG-DNA inh -2.8%.
Cc1cc(C)c(S(=O)(=O)Nc2cc(SCC(=O)O)c(O)c3ccccc23)cc1C was read as DRD3 agonist -10.1, D1 agonist 4.8, DRD3 antagonist -54.3*, D1 PAM 5.1, D1 antag 8.2 and ERG-DNA inh 7.2%.
For CC(C)Cc1ccc(C(C)C(=O)Nc2cccnc2)cc1 (stereo not given) the results were DRD3 agonist 6.0, D1 agonist 75.2*, DRD3 antagonist 27.7, D1 PAM -4.7, D1 antag -50.9* and ERG-DNA inh -1.2%.
CCc1ccc(Oc2nc3c(C)cccn3c(=O)c2/C=C(\C#N)c2nc3ccccc3[nH]2)cc1 was read as DRD3 agonist 14.0, D1 agonist 1.5, D1 PAM -6.2, D1 antag 0.5 and ERG-DNA inh -0.2%.
Screening CCC(C)C(NC(=O)c1ccccc1NC(=O)c1ccco1)C(=O)NNC(=O)c1ccc(OC)cc1 (stereo not given) returned DRD3 agonist -2.6, D1 agonist -1.0, DRD3 antagonist -3.2, D1 PAM -7.5, D1 antag -63.5* and ERG-DNA inh 10.6%.
For CCN(CC)CCN(C(=O)/C=C/c1cccs1)c1nc2ccc(F)cc2s1 the results were DRD3 agonist -17.9, D1 agonist 5.6, DRD3 antagonist -70.8*, D1 PAM -10.8, D1 antag 10.7 and ERG-DNA inh -18.1%.
COc1cc(C2=Nc3ccc(Br)cc3C(c3ccccc3)N2CC(=O)NN)cc(OC)c1OC (stereo not given) was read as DRD3 agonist -13.8, D1 agonist 1.9, DRD3 antagonist -50.5*, D1 PAM -3.1, D1 antag -18.2 and ERG-DNA inh -5.3%.
`Cc1ccc(-n2nc(CO)c(C(=O)NCCC(C)C)n2)cc1C` gave DRD3 agonist -11.9, D1 agonist 2.4, D1 PAM 2.5, D1 antag -47.3* and ERG-DNA inh -2.1%.
`COCCNC(=O)CSc1cc(=O)n(C)c2cc(Cl)ccc12` gave DRD3 agonist 2.0, D1 agonist -0.1, DRD3 antagonist 2.7, D1 PAM 7.0, D1 antag -9.8 and ERG-DNA inh 2.1%.
For COc1ccc(CS(=O)(=O)c2ncn[nH]2)cc1 the results were DRD3 agonist 19.8, D1 agonist 2.0, DRD3 antagonist 2.4, D1 PAM 10.1, D1 antag -0.8 and ERG-DNA inh -3.7%.
`CCC(=O)c1ccc(OCc2ccc(C(=O)OC)cc2)cc1` gave DRD3 agonist 0.0, D1 agonist 15.8, DRD3 antagonist 10.9, D1 PAM -4.0, D1 antag -22.5 and ERG-DNA inh -3.8%.
COc1cc2c(cc1OCc1ccccc1)/C(=C/C(=O)OCc1ccccc1)OC2 was read as DRD3 agonist 12.2 and DRD3 antagonist 53.3.
For COc1ccc(N2CCN(c3cc(C)c4ccc(C)cc4n3)CC2)cc1 the results were DRD3 agonist -10.7, D1 agonist 12.4, DRD3 antagonist -4.2, D1 PAM -1.8, D1 antag 6.4 and ERG-DNA inh -12.9%.
Screening Cc1cc(C)cc(SCc2noc(C(=O)NC(C)C)c2C(=O)NC(C)C)c1 returned DRD3 agonist -4.6, D1 agonist 3.1, DRD3 antagonist 17.2, D1 PAM -4.9, D1 antag 1.1 and ERG-DNA inh -4.1%.
For Cn1c(NC(=O)c2cc(Br)ccc2Cl)cc(=O)n(C)c1=O the results were DRD3 agonist 2.3, D1 agonist 32.8*, DRD3 antagonist 6.3, D1 PAM -5.5, D1 antag 8.6 and ERG-DNA inh -6.2%.
